In PubChem BioAssay (NCI) one finds growth data, which are given here for 15 compounds.

The panel holds about 83,000 compounds, 20% with a hit somewhere; the sample as a whole holds those more often.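 Activity criterion: percent growth below 10, measured after cells in 96-well plates were exposed to a single compound concentration for 48 hours.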 Values without a mark were called inactive. The source made the active and inactive calls.

Some test systems named below: NCI-H23 lung; NCI-H226 lung; HOP-62 NSCLC; NCI-H460 lung; HOP-92 NSCLC; A549/ATCC NSCLC; 786-0 renal; COLO 205 colon; NCI-H522 lung.
What all share (test): NCI-60 one-dose screen, 48 h (100 = growth as untreated, 0 = no growth, -100 = all killed)
What all share (details): 10 µM

As for `CCCCN1C(=O)CC(SC2CC(=O)N(CCCC)C2=O)C1=O` (centres undefined), the growth in the test with NCI-H23 lung is 97.9%; in the test on NCI-H226 lung, 104%; with HOP-62 NSCLC, 106%; in the test on NCI-H460 lung it was 108%; in the test on HOP-92 NSCLC, 97.8%; in the test with A549/ATCC NSCLC it was 119%. Also, the figures for the growth in the test with 786-0 renal and in the test on COLO 205 colon were 112% and 102%, respectively.

With `CC(=O)C1N=NCC1c1ccccc1` (centres undefined), the growth was 106% with NCI-H23 lung; 98% with NCI-H226 lung; 112% in the test on HOP-62 NSCLC; 98.8% in the test on NCI-H460 lung; 73.8% with HOP-92 NSCLC; 88.5% with NCI-H522 lung. The growth is 110% with 786-0 renal and 114% in the test with COLO 205 colon.

On to `Clc1ccc(/C=C2\CCCC3C2=Nc2ccccc2NC3c2ccc(Cl)cc2)cc1` (centres undefined), for which the growth with NCI-H23 lung was 83.3%; in the test with NCI-H226 lung it was 100%; with HOP-62 NSCLC, 122%; in the test on NCI-H460 lung, 94.3%; in the test with HOP-92 NSCLC, 60.6%; in the test on NCI-H522 lung it was 20%. Also, the growth in the test with 786-0 renal is 114%; in the test on COLO 205 colon it was 68.2%.

With `COc1ccc(/C=C2/SC(=S)NC2=O)c(OC)c1OC`, the growth in the test on NCI-H23 lung is 73.9%; with NCI-H226 lung, 81.6%; in the test on HOP-62 NSCLC, 69.2%; in the test on NCI-H460 lung, 90.3%; in the test on HOP-92 NSCLC it was 36.8%; in the test on NCI-H522 lung, 73.3%. The growth was 87.9% with 786-0 renal and 105% in the test with COLO 205 colon.

As to `CC(=O)C1CCC2C3CC=C4CC(SC(=N)N)CCC4(C)C3CCC12C` (centres undefined), the growth in the test on NCI-H23 lung is 61.8%; in the test with NCI-H226 lung, 56.6%; in the test on HOP-62 NSCLC, 82.5%; with NCI-H460 lung, 16.7%; in the test with HOP-92 NSCLC it was 30.2%; in the test on NCI-H522 lung, 61.5%. The results for the growth with 786-0 renal and in the test with COLO 205 colon were 48% and -100% (active), respectively.

For the compound `COc1cc(/C=C2\CCCC3=C2N=C2SC(C)=CN2C3c2cc(OC)c(OC)c(OC)c2)cc(OC)c1OC` (centres undefined), the growth is -30.4% (active) with NCI-H23 lung; -56.7% (active) in the test with NCI-H226 lung; -19.6% (active) in the test with HOP-62 NSCLC; 1.37% (active) in the test on NCI-H460 lung; 55.4% with HOP-92 NSCLC; -21.8% (active) in the test with NCI-H522 lung. Also, the growth with 786-0 renal is -18.1% (active); in the test on COLO 205 colon, -71% (active).

For `C#CC(C)(O)[C@@H]1C[C@H](CC(=O)O)C1(C)C` (some centres undefined), the growth is 98% in the test with NCI-H23 lung; 111% with NCI-H226 lung; 112% in the test with HOP-62 NSCLC; 116% in the test on NCI-H460 lung; 114% with HOP-92 NSCLC; 113% in the test on A549/ATCC NSCLC. In addition, the growth in the test on 786-0 renal was 110%; in the test on COLO 205 colon, 122%.

Consider `O=S(=O)(Oc1ccc(-c2ccc3sccc3c2)cc1)c1ccc(F)cc1`, for which the growth was 87.6% with NCI-H23 lung; 94.5% in the test on NCI-H226 lung; 111% with HOP-62 NSCLC; 103% in the test with NCI-H460 lung; 105% in the test on HOP-92 NSCLC; 87.7% in the test on NCI-H522 lung. Moreover, the results for the growth with 786-0 renal and with COLO 205 colon were 96.3% and 111%, respectively.

`O=C(N/N=C/c1ccc([N+](=O)[O-])cc1)c1ccccc1Nc1cccc(C(F)(F)F)c1`: the growth in the test with NCI-H23 lung is 91.2%; in the test on NCI-H226 lung, 95.2%; in the test with HOP-62 NSCLC, 89.4%; in the test on NCI-H460 lung, 115%; in the test with HOP-92 NSCLC, 61%; with NCI-H522 lung it was 88.8%. Besides, the values for the growth in the test on 786-0 renal and with COLO 205 colon were 73% and 131%, respectively.

On to `O=C(N/N=C/c1ccc(Cl)cc1)c1ccccc1Nc1cccc(C(F)(F)F)c1`, for which the growth in the test on NCI-H23 lung was 91.2%; in the test with NCI-H226 lung it was 81.2%; in the test with HOP-62 NSCLC, 72.9%; in the test with NCI-H460 lung it was 86.8%; with HOP-92 NSCLC, 73.7%; with NCI-H522 lung it was 77.9%. Also, the growth in the test on 786-0 renal is 86%; in the test on COLO 205 colon, 108%.

As to `COc1ccc(/C=C2\CCCC3=C2NC(N)=NC3c2ccc(OC)cc2)cc1` (centres undefined), the growth with NCI-H23 lung is 94.1%; with NCI-H226 lung, 77.3%; with HOP-62 NSCLC, 110%; in the test with NCI-H460 lung, 99.2%; in the test with HOP-92 NSCLC, 68.6%; in the test on NCI-H522 lung, 77.3%. In addition, the growth in the test on 786-0 renal was 106%.

`CCC(=O)OC1CCC2C3CCC(=O)OC3C(C)(CCC(=O)O)CC12C` (centres undefined): the growth in the test with NCI-H23 lung was 33.1%; in the test with NCI-H226 lung, 60.1%; in the test with HOP-62 NSCLC, 38.5%; with NCI-H460 lung, 42.6%; in the test with HOP-92 NSCLC it was -1.1% (active); in the test with NCI-H522 lung, 24.7%. Moreover, the growth with 786-0 renal is -41.7% (active); in the test with COLO 205 colon, 41.7%.

On to `COc1ccccc1/C=N\N/C(N)=N\N=C\c1ccccc1OC`, for which the growth is 26.8% with NCI-H23 lung; 48.5% in the test on NCI-H226 lung; -24.8% (active) in the test on HOP-62 NSCLC; 2.85% (active) with NCI-H460 lung; 48.9% in the test on HOP-92 NSCLC; 4.02% (active) in the test with NCI-H522 lung. Also, the growth in the test on 786-0 renal is 7.99% (active); in the test on COLO 205 colon it was -10.9% (active).

Regarding `CN(C)CCOc1ccc(-c2nc3sccn3c2-c2ccnc(S(C)(=O)=O)n2)cc1`, the growth in the test on NCI-H23 lung is 103%; in the test on NCI-H226 lung, 102%; with HOP-62 NSCLC, 87.5%; with NCI-H460 lung, 103%; in the test on HOP-92 NSCLC, 57%; in the test with NCI-H522 lung it was 106%. Besides, the results for the growth in the test on 786-0 renal and in the test on COLO 205 colon were 105% and 114%, respectively.

As to `O=C(COc1cccc(/C=C2\CSc3ccc(Cl)cc3C2=O)c1)c1ccc(Cl)cc1`, the growth was 75.1% in the test with NCI-H23 lung; 84.3% in the test with NCI-H226 lung; 83.6% with HOP-62 NSCLC; 91.3% in the test with NCI-H460 lung; 15.6% in the test on HOP-92 NSCLC; 36.8% in the test with NCI-H522 lung. Besides, the growth was 94.6% in the test on 786-0 renal and 115% in the test with COLO 205 colon.
